An excerpt weighted towards active compounds, which were near 6.3% of everything screened.
Mdm2-MdmX inh – disrupts the human Mdm2-MdmX interaction. O15151+Q00987. SaOS-2 split-luciferase Mdm2/MdmX complementation, luminescence. inhibition, % at 8 µM. actives 3% (n = 330,000);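 active = inhibition of at least 50% at 8 µM in the primary screen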
tim10-1 inh – inhibits growth of tim10-1 mutant yeast; inhibition, % at 20 µM; S. cerevisiae tim10-1 ts strain growth, BacTiter-Glo, 24 h; AID 463190; actives 2.2% (n = 330,000);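 active = inhibition of at least 40%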;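 note: mutant grown at 25 °C; 0% = DMSO wells with yeast and 100% = wells holding no yeast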
tim23-1 inh – inhibits growth of tim23-1 mutant yeast; actives 1.3% (n = 330,000); S. cerevisiae tim23-1 growth, BacTiter-Glo luminescence, 24 h; AID 463212; inhibition, % at 20 µM;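 active = growth inhibition of the mutant yeast at or above 50%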;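 note: temperature-sensitive mutant grown at 25 °C; plate controls were DMSO-treated mutant yeast for no effect and medium wells lacking yeast for full effect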
TIM10 inh – growth inhibitors of TIM10 yeast strain. AID 463195. S. cerevisiae TIM10 strain growth, BacTiter-Glo luminescence, 24 h. inhibition, % at 10 µM. actives 1.4% (n = 330,000);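 active = inhibition of 40% or more at the single tested concentration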;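 note: wild-type TIM10 isogenic control strain grown at permissive 25 °C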
MPTP block – blocks calcium-induced mitochondrial swelling; isolated mouse mitochondria, Ca2+ swelling absorbance, 30 min; AID 602449; inhibition, % at 10 µM; actives 1.4% (n = 360,000);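 active = inhibition of 50% or more, scaled per plate between neutral and stimulator controls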;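 note: 0% = DMSO wells given calcium and 100% = 1 mM EGTA wells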
Mdm2-MdmX conf – confirmation of human Mdm2/MdmX interaction inhibitors; shares compounds with Mdm2-MdmX inh; Mdm2-MdmX binding, luminescent assay; inhibition, % at 8 µM; actives 55% (n = 10,000); in the data active = inhibition above about 40%
FLuc counter – full-length luciferase inhibition in Mdm2/MdmX counter-screen; shares compounds with Mdm2-MdmX inh; SaOS-2 full-length luciferase counterscreen, luminescence; inhibition, % at 8 µM; actives 77% (n = 6,200);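 active = mean inhibition at 8 µM reaching about 37%, which flags the compound as non-specific, limit read from the data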;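 note: p53-null SaOS-2 cells with luciferase driven by a doxycycline-inducible promoter; compound on cells about two nights before reading with doxycycline added after day one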
Active calls of the source: *; . = no result given.

SMILES | Mdm2-MdmX inh | tim10-1 inh | tim23-1 inh | TIM10 inh | MPTP block | Mdm2-MdmX conf | FLuc counter
CC1CCCN(S(=O)(=O)c2ccc(NC(=O)Cn3nnc(-c4ccccc4F)n3)cc2)C1 (centres undefined) | 14 | 6 | 6 | 4 | 45 | . | .
CCN(CC)CCNC(=O)c1cc(-c2cccnc2)nc2ccc(S(=O)(=O)N3CCC(C)CC3)cc12 | 100* | -2 | 5 | 0 | 0 | 76* | 53*
Cc1ccc(-c2nn3c(C)nnc3c3ccccc23)cc1S(=O)(=O)NC(C)c1ccccc1 (centres undefined) | 62* | 21 | 19 | 15 | 0 | 30 | .
CCN(CC)c1ccc2c(cc1=O)[C@@H](NC)CCc1cc(OC)c(OC)c(OC)c1-2 | 69* | 21 | 15 | 15 | 0 | 61* | 90*
NC(=O)CC(NC(=O)Cc1ccc(Br)cc1)c1ccc(NCc2cc(F)ccc2F)c([N+](=O)[O-])c1 (centres undefined) | 55* | -11 | -11 | -1 | -2 | -10 | .
O=C(CN1C(=O)c2ccccc2S1(=O)=O)c1ccc2c(c1)OCCCO2 | 95* | 14 | 30 | 2 | 2 | 81* | 56*
c1ccc(C2CC(c3ccccc3)n3c(nc4ccccc43)N2)cc1 (centres undefined) | 63* | 20 | -11 | -19 | -2 | 40* | 48*
Cc1ccc(NC(=O)c2ccccc2OCC(=O)Nc2ccccc2F)cc1S(=O)(=O)N(C)C | 35 | 6 | 3 | 14 | 4 | . | .
CCNC(=O)C[C@@H]1CC[C@H]2[C@@H](COC[C@H](O)CN2C(=O)C2CC2)O1 | . | . | . | . | -2 | . | .
COc1cc(/C=C(/C#N)c2ccccc2)ccc1Oc1ccc([N+](=O)[O-])cn1 | 19 | 23 | 28 | 2 | 3 | . | .
Cc1ccc(S(=O)(=O)NC(=O)C2(C)CCN2C(=O)CC2CCCCC2)nc1 (centres undefined) | . | . | . | . | -1 | . | .
N=c1c2c(n(Cc3ccc(Cl)cc3)c3c1CCC3)CCC2 | 45 | -1 | -42 | -11 | -3 | . | .
O=C(NCCCN1CCCC1=O)Nc1cc(Cl)ccc1Cl | 10 | -15 | -1 | 0 | 0 | . | .
COC(=O)[C@@H](Cc1ccccc1)NC(=O)/C=C/[C@H]1O[C@@H](n2cnc3c(NC(=O)c4ccccc4)ncnc32)[C@H](O)[C@@H]1O | . | . | . | . | 0 | . | .
CN1CCN(c2nc(-c3cccs3)cc(C(F)(F)F)n2)CC1 | 14 | 17 | 10 | 14 | -3 | . | .
CC(=O)NCc1ccc(-c2nc3ccccc3s2)cc1 | -201 | 12 | 22 | 17 | 1 | . | .
O=C(CC1C[C@H](C(=O)N2CCCCC2)[C@@]2(CCc3ccccc3)c3[nH]c4ccccc4c3CCN2C1=O)NCc1ccco1 (some centres undefined) | 52* | 10 | 15 | 8 | -2 | 18 | .
Nc1ccn([C@@H]2O[C@H](CNCc3cccc(OC4CCCC4)c3)[C@@H](O)[C@H]2O)c(=O)n1 | . | . | . | . | 0 | . | .
Cc1ccc2nc3c(c(Nc4cccc(O)c4)c2c1)CCC3 | 60* | -10 | 1 | -6 | 1 | 34 | .
CCCc1ccc(C(C)NC(=S)NC2CCCCC2)cc1 (centres undefined) | 16 | 29 | 32 | 22 | 38 | . | .
COc1cc(CNC2CCCC2)cc(Cl)c1OCc1ccc(F)cc1 | 48 | -10 | -78 | -41 | 15 | . | .
Oc1ccccc1N1CCN(c2ncnc3scc(-c4ccccc4)c23)CC1 | 59* | 19 | 33 | 39 | 1 | 30 | .
CCOC(=O)c1[nH]c2c(c1C)C(=O)CC(c1ccco1)C2 (centres undefined) | 60* | 22 | 24 | 9 | -1 | 59* | 84*
COc1cc(C(c2c(C)[nH][nH]c2=O)c2c(C)[nH][nH]c2=O)ccc1OC(=O)c1cccc([N+](=O)[O-])c1 | 19 | 5 | 4 | 17 | 6 | . | .
Cc1ccccc1S(=O)(=O)NC(=O)C1(C)CCN1C(=O)CCc1ccc(Cl)cc1Cl (centres undefined) | . | . | . | . | 1 | . | .
CCOC(=O)C1(N(CC)CC)Sc2cc(C)ccc2NC1=O (centres undefined) | 68* | 28 | 34 | 30 | 4 | 69* | 52*
O=C(Nc1ccc(Cl)cc1)c1nc[nH]c1C(=O)NCCN(CCNC(=O)c1[nH]cnc1C(=O)Nc1ccc(Cl)cc1)CCNC(=O)c1[nH]cnc1C(=O)Nc1ccc(Cl)cc1 | 100* | 8 | 18 | 9 | 2 | 98* | 56*
CCOc1ccccc1NC(=O)CN(c1ccc(OC)cc1)S(=O)(=O)c1c(C)noc1C | 58* | 39 | 40 | 7 | 2 | 56* | 60*
C(=N\Nc1ncnc2sc3c(c12)CCC3)/c1cccs1 | 58* | 36 | 39 | 26 | 0 | 50* | 19

Screening data (PubChem)
